Laboratory results published in the supplement of paper PMC12350171.
Structures can show the parent of a compound that is named as a salt. A number with no mark means an inactive call.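 Rule for the calls: active = AUC significantly below DMSO controls by Student t-fit with adjusted P under 0.01; inactive = not significantly reduced.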

Test system: Haemophilus parainfluenzae
Test: growth AUC normalised to DMSO control (fraction of control); higher = less growth inhibition, active = hit call of the paper
Conditions: 20 µM
Outline: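 For the AUC endpoint, growth curves were integrated by the trapezoidal rule up to the exponential-to-stationary transition and normalised to DMSO controls on the same plate. The curves came from OD578 readings taken hourly for 24 h, in three biological replicates. Pathogens had been passaged anaerobically twice and inoculated at an OD578 of 0.01 into pre-reduced mGAM plates carrying 20 μM compound and 1% DMSO, sealed with breathable membranes. Medium for Haemophilus parainfluenzae also contained hemin and NAD.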

SMILES | growth AUC normalised to DMSO control
Cc1onc(-c2ccccc2Cl)c1C(=O)N[C@@H]1C(=O)N2[C@@H]1SC(C)(C)[C@@H]2C(=O)O [Cloxacillin sodium salt] | 0.914
CC[C@H]1OC(=O)[C@H](C)[C@@H](O[C@H]2C[C@@](C)(OC)[C@@H](O)[C@H](C)O2)[C@H](C)[C@@H](O[C@@H]2O[C@H](C)C[C@H](N(C)C)[C@H]2O)[C@](C)(O)C[C@@H](C)/C(=N\OCOCCOC)[C@H](C)[C@@H](O)[C@]1(C)O [Roxithromycin] | 0.1 (active)
COc1ccccc1O [Guaiacol] | 0.998
Cc1ccccc1N1C(=O)c2cc(S(N)(=O)=O)c(Cl)cc2NC1C (centres undefined) [Metolazone] | 0.966
CC(=O)O[C@]1(C(C)=O)CC[C@H]2[C@@H]3C=C(C)C4=CC(=O)CC[C@]4(C)[C@H]3CC[C@@]21C [Megestrol acetate] | 1.06
COc1cccc2c1C(=O)c1c(O)c3c(c(O)c1C2=O)C[C@@](O)(C(C)=O)C[C@@H]3O[C@H]1C[C@H](N)[C@H](O)[C@H](C)O1 [Daunorubicin hydrochloride] | 0.997
O=C(O)Cc1ccc(-c2ccccc2)cc1 [Felbinac] | 0.948
C=C1c2c(Cl)ccc(O)c2C(O)=C2C(=O)[C@]3(O)C(O)=C(C(N)=O)C(=O)[C@@H](N(C)C)[C@@H]3[C@@H](O)[C@H]12.O=C(O)c1cc(S(=O)(=O)O)ccc1O [Meclocycline sulfosalicylate] | 0.0341 (active)
C[C@]12CCC(=O)C=C1C=C[C@@H]1[C@@H]2CC[C@@]2(C)[C@H]1CC[C@@]21CCC(=O)O1 [Canrenone] | 1
O=C(O)c1cc(-c2ccc(F)cc2F)ccc1O [Diflunisal] | 0.916
CC(C)(C)NC[C@H](O)c1ccc(O)c(CO)c1 [Levalbuterol hydrochloride] | 0.993
COC(=O)Nc1nc2cc(C(=O)c3ccccc3)ccc2[nH]1 [Mebendazole] | 0.983
CC(=O)O[C@H]1C[C@@]2(C)[C@@H](C[C@@H](O)[C@H]3[C@@]4(C)CC[C@@H](O)[C@@H](C)[C@@H]4CC[C@@]32C)/C1=C(\CCC=C(C)C)C(=O)O [Fusidic acid sodium salt] | 0.345 (active)
CCC[C@@H]1C[C@@H](C(=O)N[C@@H]([C@H]2O[C@H](SC)[C@H](O)[C@@H](O)[C@H]2O)[C@@H](C)O)N(C)C1 [Lincomycin hydrochloride] | 0.828 (active)
O=C(O)c1cc(=O)c2c(OCC(O)COc3cccc4oc(C(=O)O)cc(=O)c34)cccc2o1 [Cromolyn disodium salt] | 1.01
CCOC(=O)c1ccc(OC(=O)CCCCCNC(=N)N)cc1 [Gabexate mesilate] | 0.919
CCN(CC)CCOC(=O)C1(c2ccc([N+](=O)[O-])cc2)CCCC1 [Nitrocaramiphen hydrochloride] | 1.01
COc1ccc(-c2cc(=S)ss2)cc1 [Anethole-trithione] | 1.05
C=CC1=C(C(=O)O)N2C(=O)[C@@H](NC(=O)/C(=N\O)c3csc(N)n3)[C@H]2SC1 [Cefdinir] | 0.176 (active)
Cc1cc(C(=O)NNCc2ccccc2)no1 [Isocarboxazid] | 1.06

SMILES | growth AUC normalised to DMSO control
CC(C)(C#N)c1cc(Cn2cncn2)cc(C(C)(C)C#N)c1 [Anastrozole] | 1.1
NC(=O)c1cnccn1 [Pyrazinamide] | 0.979
C[C@]12CC[C@@H]3c4ccc(O)cc4C[C@@H](CCCCCCCCC[S+]([O-])CCCC(F)(F)C(F)(F)F)[C@H]3[C@@H]1CC[C@@H]2O (some centres undefined) [Fulvestrant] | 1.32
CN(N=O)C(=O)N[C@H]1C(O)O[C@H](CO)[C@@H](O)[C@@H]1O (mixture of isomers) [Streptozotocin] | 0.172 (active)
Nc1ccc(/N=N/c2ccccc2)c(N)n1 [Phenazopyridine hydrochloride] | 0.922
CN(C)CCCO[C@@H]1[C@H]2OC(C)(C)O[C@H]2O[C@@H]1[C@H](O)CO [Amiprilose hydrochloride] | 0.963
CCCNC(=O)NS(=O)(=O)c1ccc(Cl)cc1 [Chlorpropamide] | 0.995
CN(C)CCOc1ccc(/C(=C(/CCCl)c2ccccc2)c2ccccc2)cc1 [Toremifene] | 0.997
Nc1ncn(C2OC(CO)C(O)C2O)c(=O)n1 (centres undefined) [Azacytidine-5] | 0.781
CS(=O)(=O)c1ccc([C@@H](O)[C@@H](CO)NC(=O)C(Cl)Cl)cc1 [Thiamphenicol] | 0.032 (active)
CC(=O)O[C@H]1C(=O)[C@@]2(C)[C@H]([C@H](OC(=O)c3ccccc3)[C@]3(O)C[C@H](OC(=O)[C@H](O)[C@@H](NC(=O)c4ccccc4)c4ccccc4)C(C)=C1C3(C)C)[C@]1(OC(C)=O)CO[C@@H]1C[C@@H]2O [Paclitaxel] | 1.08
Nc1ccn([C@@H]2O[C@H](CO)[C@@H](O)C2(F)F)c(=O)n1 [Gemcitabine] | 1.1
CC(=O)S[C@@H]1CC2=CC(=O)CC[C@]2(C)[C@H]2CC[C@@]3(C)[C@@H](CC[C@@]34CCC(=O)O4)[C@H]12 [Spironolactone] | 0.891
COc1cc(N)c(Cl)cc1C(=O)NC1CCN(Cc2ccccc2)CC1 [Clebopride maleate] | 0.989
Clc1ccc(C(Cn2ccnc2)OCc2csc3c(Cl)cccc23)c(Cl)c1 (centres undefined) [Sertaconazole nitrate] | 1.07
CN(C)CCOC(=O)C(c1ccccc1)C1(O)CCCC1 (centres undefined) [Cyclopentolate hydrochloride] | 1.04
CC(=O)CCCCn1c(=O)c2c(ncn2C)n(C)c1=O [Pentoxifylline] | 1.01
COC(=O)Nc1nc2ccc(SC(C)C)cc2[nH]1 [Methiazole] | 1.05
OC(Cn1cncn1)(Cn1cncn1)c1ccc(F)cc1F [Fluconazole] | 1.07
